Laboratory results from article PMC4336329 (PLoS ONE, 2015).
About 14,000 (4.5%) of roughly 310,000 compounds showed an effect of 50% or more. Effects have a minus sign here. This is one part of a sample in which strong results are shown more often than they occur.

What follows are molecules tested against human ether-à-go-go-related gene (hERG) potassium channel (human, UniProt Q12809) (assay: primary screen, population patch clamp on CHO cells stably expressing hERG; higher = less effect of the substance).
human ether-à-go-go-related gene (hERG) potassium channel, sequence (Q12809 whole entry, looked up): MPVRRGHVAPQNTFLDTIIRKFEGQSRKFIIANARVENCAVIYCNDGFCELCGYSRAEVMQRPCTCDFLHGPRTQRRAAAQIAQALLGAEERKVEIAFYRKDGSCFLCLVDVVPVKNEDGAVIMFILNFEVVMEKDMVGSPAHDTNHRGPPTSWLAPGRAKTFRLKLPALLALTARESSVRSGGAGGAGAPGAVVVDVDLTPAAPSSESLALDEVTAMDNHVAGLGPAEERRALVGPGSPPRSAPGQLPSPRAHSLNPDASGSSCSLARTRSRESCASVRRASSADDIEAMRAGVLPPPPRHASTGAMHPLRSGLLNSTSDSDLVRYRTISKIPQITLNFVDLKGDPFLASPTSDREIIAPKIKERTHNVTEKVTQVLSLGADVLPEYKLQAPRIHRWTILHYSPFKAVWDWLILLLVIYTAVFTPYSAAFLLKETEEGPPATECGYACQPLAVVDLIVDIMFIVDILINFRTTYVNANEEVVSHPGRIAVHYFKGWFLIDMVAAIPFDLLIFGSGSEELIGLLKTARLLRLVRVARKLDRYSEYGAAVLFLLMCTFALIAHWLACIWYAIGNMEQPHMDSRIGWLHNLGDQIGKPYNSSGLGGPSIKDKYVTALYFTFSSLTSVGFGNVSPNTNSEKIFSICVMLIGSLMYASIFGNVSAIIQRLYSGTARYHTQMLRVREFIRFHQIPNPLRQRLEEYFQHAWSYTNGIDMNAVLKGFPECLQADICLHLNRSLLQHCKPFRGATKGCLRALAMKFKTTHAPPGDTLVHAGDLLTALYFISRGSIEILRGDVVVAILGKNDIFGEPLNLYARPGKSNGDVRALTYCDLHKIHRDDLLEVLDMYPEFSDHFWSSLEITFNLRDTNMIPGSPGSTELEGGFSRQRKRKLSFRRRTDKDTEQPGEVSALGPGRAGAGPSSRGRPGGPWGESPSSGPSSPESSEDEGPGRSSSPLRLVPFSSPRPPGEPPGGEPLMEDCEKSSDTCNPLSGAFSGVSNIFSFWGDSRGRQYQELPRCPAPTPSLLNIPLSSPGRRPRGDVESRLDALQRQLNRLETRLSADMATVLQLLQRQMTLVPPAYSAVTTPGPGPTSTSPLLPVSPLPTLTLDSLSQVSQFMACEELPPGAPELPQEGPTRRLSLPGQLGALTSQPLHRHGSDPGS
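Further: peak tail current of the secondary pulse compared with the same well before compound.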

| SMILES | hERG current change (%, negative = inhibition) at 10uM [%] |
| --- | --- |
| Cn1c(SCC(=O)Nc2ccccc2O)nnc1-c1ccco1 | -27.4 |
| OCC1(Cc2ccccc2)CCN(Cc2ccc(C(F)(F)F)cc2)CC1 | -72.9 |
| CCCOc1ccc(C(=O)CCN2CCCCC2)cc1.Cl | -31.6 |
| Cc1ccc(-c2csc(NC(=O)c3ccc([N+](=O)[O-])o3)n2)cc1 | 6.85 |
| O=C(CSc1ccc(-c2ccco2)nn1)Nc1ccccc1 | -47.6 |
| COc1ccc(Br)cc1C(=O)Nc1ccccc1N1CCN(C(=O)c2ccccc2)CC1 | -52.4 |
| CCn1c(=O)c2c(nc3n2CCCN3CCc2ccccc2)n(C)c1=O | -21.2 |
| CCn1c(C2CC(=O)N(c3cc(C)cc(C)c3)C2)nc2ccccc21 (stereo not shown) | -2.71 |
| CCN(CC(=O)NCc1ccc(F)cc1)C(=O)Cc1c(F)cccc1Cl | -37.6 |
| CC(=O)Nc1ccc(NC(=O)COC(=O)c2cc([N+](=O)[O-])ccc2N2CCOCC2)cc1 | 0.326 |
| Cc1cc(NC(=O)CSc2nc3ccsc3c(=O)n2NC(=O)c2ccccc2)no1 | -1.69 |
| CC(c1c(O)c2ccccc2[nH]c1=O)C1(C)CCC(O)C(C)(C)O1 (stereo not shown) | -2.48 |
| Brc1cccc(-c2nnc3sc(CNC4CCCC4)cn23)c1 | -16.2 |
| Cn1c(Sc2ccc([N+](=O)[O-])cc2C(F)(F)F)nnc1-c1ccccc1 | -55 |
| C=CCN(CC=C)C(=S)NC(=O)/C=C/c1ccc(C)cc1 | 8.14 |
| O=C(COC(=O)c1cccc(O)c1)NC(=O)Cc1ccccc1 | 3.25 |

| SMILES | hERG current change (%, negative = inhibition) at 10uM [%] |
| --- | --- |
| N#CCC(=O)Nc1ccc(C(=O)OCC(=O)C23CC4CC(CC(C4)C2)C3)cc1 | 12.7 |
| COc1ccc2ncn(-c3ccccc3)c2c1 | -7.39 |
| CC(=O)OCCn1c(=O)c2cc3c(=O)n(CCOC(C)=O)c(=O)c3cc2c1=O | -4.39 |
| O=C(CN1CCOCC1)Nc1ncc(Cc2cccc(Cl)c2Cl)s1 | -51.4 |
| CN(C)S(=O)(=O)NCC1CCCN(Cc2ccc(-c3ccccc3)cc2)C1 (stereo not shown) | -50.8 |
| CCn1c2ccccc2c2cc(NC(=O)COC(=O)c3cc(OC)c(OC)cc3OC)ccc21 | -3.41 |
| COCCN=C1Sc2nc3c(C)cccc3cc2CN1Cc1ccco1 | 8.49 |
| Cc1c(C(=O)N2CCN(C(=O)c3ccco3)CC2)sc2nc(-c3ccc(F)cc3)cn12 | -76.9 |
| Cc1c(Cl)cnc(NC(=O)COC(=O)c2ccc3ncsc3c2)c1Cl | -2.49 |
| CCN(CC)CCn1c(-c2ccc(C)cc2)nc(=S)c2c1CC(C)(C)OC2 | -0.55 |
| CS(=O)(=O)c1ccc(C(=O)NC2CCCCC2)cc1 | 12.1 |
| CCN(CC(=O)Nc1ccc(S(=O)(=O)N2CCOCC2)cc1)Cc1ccccc1 | -16.5 |
| CCNC(=O)CCn1nc(-c2ccc(Cl)cc2)c2ccccc2c1=O | -29 |
| CCOC(=O)C1CCCCN1C(=O)CCc1c(C)nc2ncnn2c1C (stereo not shown) | 1.42 |
| CCN(CC)c1ccc(NC(=O)CN2CCN(CC(=O)Nc3ccccc3F)CC2)cc1 | -64.9 |
